High-throughput results as filed in PubChem BioAssay.
A selection: hits, their analogues and other compounds. The true share with any hit is near 1.3%.
Phagocytosis inh: blocks phagocytosis by macrophages; J774A.1 macrophage IgG-bead phagocytosis, imaging; inhibition, % at 5 µM; 0.07% of 110,000 active; AID 1029;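 active = inhibition above the mean of the plate negative controls plus 5 SD, cut at about 13% in these data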;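 also: phagocytic index as fraction of beads internalized from green versus red external bead signal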
S1P2 blocker: blocks the human S1P2 receptor | inhibition, % at 5 µM | cell-based S1P2 antagonist assay, inhibition at 5 uM | O95136 | 0.21% of 97,000 active; in the data active = inhibition above about 45%;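 also: CRE beta-lactamase reporter cells expressing human S1P2 stimulated with S1P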
Target sequence (O95136 whole entry, looked up): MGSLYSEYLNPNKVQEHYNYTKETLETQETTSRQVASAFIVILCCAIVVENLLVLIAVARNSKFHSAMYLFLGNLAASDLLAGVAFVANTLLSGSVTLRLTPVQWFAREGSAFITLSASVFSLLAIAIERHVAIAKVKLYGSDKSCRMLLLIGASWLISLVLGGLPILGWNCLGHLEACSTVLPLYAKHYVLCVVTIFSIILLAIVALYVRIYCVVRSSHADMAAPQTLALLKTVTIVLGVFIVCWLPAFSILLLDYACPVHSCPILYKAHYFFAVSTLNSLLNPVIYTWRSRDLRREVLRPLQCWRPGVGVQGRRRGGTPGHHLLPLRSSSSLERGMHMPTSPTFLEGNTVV
GALR2 agonist: agonists of human galanin receptor 2 (GALR2) | O43603 | GALR2-expressing cells, agonist activation read-out | activation, % (concentration not given with the values) | 0.48% of 140,000 active; in the data active = activation above about 5%, passing the limit was not always enough
Target sequence (O43603 whole entry, looked up): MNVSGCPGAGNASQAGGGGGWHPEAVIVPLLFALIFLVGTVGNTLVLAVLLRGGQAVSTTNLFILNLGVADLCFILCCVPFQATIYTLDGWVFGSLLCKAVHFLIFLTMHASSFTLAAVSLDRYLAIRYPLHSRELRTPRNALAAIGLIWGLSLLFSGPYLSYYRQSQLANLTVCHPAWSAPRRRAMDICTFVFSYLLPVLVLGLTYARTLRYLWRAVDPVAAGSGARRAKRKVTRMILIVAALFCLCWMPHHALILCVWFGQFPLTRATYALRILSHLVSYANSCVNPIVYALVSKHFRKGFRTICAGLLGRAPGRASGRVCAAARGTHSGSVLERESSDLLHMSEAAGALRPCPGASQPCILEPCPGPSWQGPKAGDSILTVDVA
GALR2 antag: blocks the human galanin receptor 2 | O43603 | 0.39% of 140,000 active | inhibition, % at 4 µM | GALR2-expressing cells, antagonist mode;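 also: cells stimulated with galanin 1-16 at roughly its EC80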
S1P2 ag: S1P2 (human) receptor agonism; O95136; S1P2-expressing cell line, agonist reporter read-out; activation, % at 4.5 µM; 0.46% of 97,000 active; AID 729; in the data active = activation above about 16%
GALR2 ant conf: confirmation of human galanin receptor 2 (GALR2) antagonists; AID 866; 60% of 480 active; shares compounds with GALR2 antag; inhibition, % at 4 µM; GALR2-expressing cells, antagonist mode, inhibition;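 also: cells stimulated with galanin at about its EC80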
BLA inh counter: beta-lactamase inhibition, GALR2 counterscreen. shares compounds with GALR2 antag. CHO NFAT-BLA reporter, beta-lactamase FRET, thapsigargin-stimulated. inhibition, % at 4.2 µM. 36% of 480 active. AID 867;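 active = inhibition above the mean inhibition across tested compounds plus 3 SD, cut at about 27% in these data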
Of the large screens only hits and unclear results are named; the others gave an inactive call (follow-up assays come after a bar, where shown). Rule as the data show it, unless noted: active = inhibition above about 27%; inactive = the rest.

CCCC(=O)c1ccc(N2CCC(C)CC2)c(F)c1	none (no result: S1P2 blocker, S1P2 ag)
Cc1ccc(/C(C#N)=C\c2ccc(N3CCOCC3)o2)cc1	S1P2 blocker 51, GALR2 antag 44 | GALR2 ant conf inactive | BLA inh counter inactive
c1cnc2c(c1)ccc1cccnc12	GALR2 antag 36 (no result: Phagocytosis inh, S1P2 blocker, S1P2 ag) | GALR2 ant conf 48 | BLA inh counter inactive
COc1cc(/C=N\NC(=O)C2CC3C=CC2C3)ccc1O (stereo not given)	none (no result: S1P2 blocker, S1P2 ag)
N#C/C(=C\c1ccc(OC(=O)c2cccs2)cc1)c1nc2ccccc2[nH]1	none (no result: S1P2 blocker, S1P2 ag)
Cc1cc(NC(=O)CCS(=O)(=O)c2nc(-c3ccccc3)cc(C(F)(F)F)n2)no1	none (no result: S1P2 blocker, GALR2 agonist, GALR2 antag, S1P2 ag)
CCc1ccccc1NC(=S)N1CCN(c2ccccn2)CC1	GALR2 antag 28 (no result: S1P2 blocker, S1P2 ag) | GALR2 ant conf inactive | BLA inh counter inactive
Cc1ccc(-n2c(-c3ccc(Br)cc3)c[n+]3c2CCc2ccc4cccnc4c2-3)cc1	S1P2 blocker 88, GALR2 antag 59 (no result: Phagocytosis inh) | GALR2 ant conf 31 | BLA inh counter 61
C=CCOC(=O)c1c(C)nc2cc3c(cc2c1C)OCO3	none (no result: S1P2 blocker, S1P2 ag)
O=C(Nc1ccc2c(c1)OCO2)C1CCCN1C(=O)OCc1ccccc1 (stereo not given)	none (no result: S1P2 blocker, S1P2 ag)
O=[N+]([O-])c1ccc(S(=O)(=O)CC2CSc3nc4ccccc4n32)cc1 (stereo not given)	none (no result: S1P2 blocker, S1P2 ag)
COc1ccc(NS(=O)(=O)c2cc([N+](=O)[O-])ccc2N/N=C\c2c(C)[nH]c3ccccc23)cc1	none
COc1ccc(CNC(=O)C2CCN(S(=O)(=O)c3cccc4cccnc34)CC2)cc1	none (no result: Phagocytosis inh, S1P2 blocker, S1P2 ag)
COc1ccccc1C1CC(c2cccs2)=Nc2ccccc2S1 (stereo not given)	none
CC1=C/C(=N\OS(=O)(=O)c2ccccc2)C(C)=CC1=O	S1P2 blocker 98, GALR2 antag 63 | GALR2 ant conf 74 | BLA inh counter 36
OCCCc1nc2n(n1)C(c1ccccc1Cl)C=C(c1cccs1)N2 (stereo not given)	GALR2 antag 28 | GALR2 ant conf inactive | BLA inh counter inactive
CC(=O)/C=C/n1c(=S)oc2ccccc21	GALR2 antag 42 (no result: S1P2 blocker, S1P2 ag) | GALR2 ant conf 77 | BLA inh counter 65
COc1cc(N2CCCC2)c(OC)cc1/C=C(/C#N)c1ccc(Br)cc1	GALR2 antag 63 (no result: Phagocytosis inh) | GALR2 ant conf inactive | BLA inh counter inactive
COC(=O)CNC(c1ccccc1)c1cc(Br)ccc1NS(=O)(=O)c1ccc(C)cc1 (stereo not given)	none (no result: S1P2 blocker, S1P2 ag)
COc1ccc(Cn2c(-c3ccc(OC)cc3)nc3c(c(=O)c4ccccc4n3C)c2=O)cc1	none (no result: S1P2 blocker, S1P2 ag)
Cn1nc(CC(=O)Nc2ccc3c(c2)OCCO3)c2ccccc2c1=O	GALR2 antag 36 (no result: S1P2 blocker, S1P2 ag) | GALR2 ant conf 42 | BLA inh counter inactive
CCN1CCN(Cc2cc(=O)oc3cc(C)cc(C)c23)CC1	none
O=C(O)CNS(=O)(=O)c1ccc(Br)s1	none (no result: S1P2 blocker, S1P2 ag)
O=C(O)c1cccc2cccnc12	none
COc1cc(NC(=O)Cc2nn(C)c(=O)c3ccccc23)cc(OC)c1	none
CCc1n[nH]c(=S)n1/N=C/c1cc(Br)c(OC)cc1OC	none (no result: S1P2 blocker, S1P2 ag)
CC(=O)c1c(C)[nH]c(C(=O)OCC(=O)Nc2ccc(C)cc2[N+](=O)[O-])c1C	GALR2 antag 40 (no result: Phagocytosis inh, S1P2 blocker, S1P2 ag) | GALR2 ant conf 49 | BLA inh counter inactive
NC(=O)c1sc2nc(-c3ccco3)ccc2c1N	none
COc1cc(-c2nc3n(n2)C(c2ccc(F)cc2)C2=C(CCCC2=O)N3)cc(OC)c1OC (stereo not given)	none
N#CC(C#N)=C1C=CC=CN1/C(=C\c1ccco1)C(=O)c1ccc(Cl)cc1	GALR2 antag 68 (no result: Phagocytosis inh, S1P2 blocker, S1P2 ag) | GALR2 ant conf 60 | BLA inh counter 71
Cc1cc(Nc2ccccc2)nc(NCc2ccccc2)n1	GALR2 antag 42 (no result: S1P2 blocker, S1P2 ag) | GALR2 ant conf 50 | BLA inh counter 31
CC(O/N=C/c1ccc(OC(F)F)cc1)C(=O)Nc1cccc(S(=O)(=O)N2CCOCC2)c1 (stereo not given)	none (no result: S1P2 blocker, S1P2 ag)
CC(=O)Nc1ccccc1OCC(=O)c1cc(C)n(Cc2cccs2)c1C	GALR2 antag 39 (no result: S1P2 blocker, S1P2 ag) | GALR2 ant conf 51 | BLA inh counter inactive
Cn1c(=O)c2c(nc(SCC(=O)Nc3ccccc3)n2C)n(C)c1=O	GALR2 antag 28 (no result: S1P2 blocker, S1P2 ag) | GALR2 ant conf inactive | BLA inh counter inactive
O=S(=O)(NCc1ccncc1)c1ccc(Br)s1	GALR2 antag 37 (no result: S1P2 blocker, S1P2 ag) | GALR2 ant conf 44 | BLA inh counter inactive
CC(C)CC(=O)NC(=S)Nc1ccc(S(=O)(=O)Nc2nccs2)cc1	none (no result: S1P2 blocker, S1P2 ag)
Cc1ccc2nc(/C(C#N)=C\c3ccc(N4CCOCC4)o3)[nH]c2c1	GALR2 antag 29 (no result: Phagocytosis inh) | GALR2 ant conf inactive | BLA inh counter inactive
CC(=O)c1ccn(S(=O)(=O)c2ccccc2)c1	none (no result: S1P2 blocker, S1P2 ag)
CC1=C(C)CS(=O)N(c2ccc(S(N)(=O)=O)cc2)C1 (stereo not given)	GALR2 antag 30 | GALR2 ant conf 28 | BLA inh counter inactive
c1cc2c(cc1Nc1nc(-c3ccc4c(c3)OCO4)cs1)OCCO2	none
Cc1cc(C)nc(SCc2ccc(C(=O)N/N=C/c3cccc(O)c3O)cc2)n1	GALR2 antag 28 (no result: S1P2 blocker, S1P2 ag) | GALR2 ant conf inactive | BLA inh counter 28
CC1=C(C)/C(=N\OS(=O)(=O)c2ccc(C)cc2)C=CC1=O	GALR2 antag 85 (no result: S1P2 blocker, S1P2 ag) | GALR2 ant conf 70 | BLA inh counter 64
O=C(/C=C/c1ccc(Cl)c([N+](=O)[O-])c1)Nc1ccc(NC(=O)c2ccco2)cc1	GALR2 antag 33 (no result: S1P2 blocker, S1P2 ag) | GALR2 ant conf inactive | BLA inh counter inactive
O=C1c2ccccc2NC(c2ccccc2Cl)N1N=C1CCCCCC1 (stereo not given)	none (no result: S1P2 blocker, S1P2 ag)
Cc1ccc(NC(=O)CN2C(=O)NC3(CCc4ccccc43)C2=O)cc1Cl (stereo not given)	GALR2 antag 28 (no result: Phagocytosis inh) | GALR2 ant conf inactive | BLA inh counter inactive
Cc1ccc2[nH]c(=O)c(COC(=O)c3cccs3)cc2c1	none (no result: S1P2 blocker, S1P2 ag)
Cc1ccc(N2C(=O)C(NC(=O)c3ccccc3)(C(F)(F)F)C3=C2CC(C)(C)CC3=O)cc1 (stereo not given)	none (no result: S1P2 blocker, S1P2 ag)
CC(NC(=O)OC(C)(C)C)C(=O)Oc1cc2oc(=O)cc(-c3ccccc3)c2cc1Cl (stereo not given)	GALR2 antag 32 | GALR2 ant conf 29 | BLA inh counter 40
COc1cccc(-n2nnnc2S(C)(=O)=O)c1	GALR2 antag 33 | GALR2 ant conf 55 | BLA inh counter 58
CC1=NNC(=O)/C1=C\c1cn(-c2ccccc2)nc1-c1cccs1	GALR2 antag 31 (no result: S1P2 blocker, S1P2 ag) | GALR2 ant conf inactive | BLA inh counter inactive
O=C(CCn1c(=S)[nH]c2cc3c(cc2c1=O)OCO3)N1CCc2ccccc2C1	none
O=C(/C=C/c1ccccc1)NC(NC(=S)Nc1cc(Cl)ccc1Cl)C(Cl)(Cl)Cl (stereo not given)	none (no result: Phagocytosis inh)
Cc1ccc(-n2c(Cl)c(Cl)nc(Cl)c2=O)cc1	GALR2 antag 81 (no result: S1P2 blocker, S1P2 ag) | GALR2 ant conf 92 | BLA inh counter 99
Cn1nc(-c2ccc(N3CCOCC3)c(NS(=O)(=O)c3ccc(Cl)cc3)c2)c2ccccc2c1=O	none (no result: Phagocytosis inh)
COc1cccc(OCC(=O)O/N=C(\N)c2ccc(OC)c(OC)c2)c1	none (no result: S1P2 blocker, S1P2 ag)
